Bioassay records (PubChem BioAssay)
Efa HMGR inh: E. faecalis class II HMG-CoA reductase inhibition | purified E. faecalis HMGR, NADPH absorbance 340 nm kinetic | inhibition, % at 10 µM | actives 0.41% (n = 190,000) | AID 1066;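 active = inhibition above a set limit, the median over all tested compounds plus 3 SD, cut at about 9.5% in these data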;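 also: enzyme runs in reverse so mevalonate oxidation gives rising NADPH absorbance; 0% = complete reaction with DMSO and 100% = background rate lacking mevalonate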
Autophagy mod: modulators of autophagy | actives 0.98% (n = 190,000) | calls only at 10 µM (by protocol) | MEF GFP-LC3 puncta imaging; test concentration mostly 10 µM;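 active = percentage of spot-positive cells more than 3 SD above its plate mean, without a fluorescence outlier flag or 80% toxicity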;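 also: spot-positive cell cutoff set from DMSO-treated cells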
Arbovirus inh: blocks arbovirus infection | arbovirus infection cell-based antiviral screen | inhibition, % at 10 µM | actives 0.37% (n = 200,000) | AID 1251; in the data active = inhibition above about 30%
Insulin prom up: MIN6 insulin promoter up-regulation; MIN6 insulin promoter-GFP reporter, high-content imaging; stronger effect = higher value; AID 1625; actives 0.3% (n = 190,000); z-score at 5 µM;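 active = z-score above 3 at 5 µM with at least 500 cells counted in the well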
DTT redox prof: compounds producing H2O2 with reducing agent – biochemical, NIH compound library profiling, artefact control for MLSCN library redox annotation, primary screen | DTT-dependent redox cycling H2O2, phenol red/HRP absorbance; 100% = 100 µM peroxide control, 0% = buffer | actives 0.03% (n = 200,000) | AID 878 | activation, % at 10 µM;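 active = activation of at least 50% relative to the plate's high and low controls in the primary single-dose screen; inactive = activation below 50%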;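 also: compound incubated with DTT at 0.8 mM final as the reducing agent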
p47phox inh: inhibitors of human p47phox binding. inhibition, % at 24.7 µM. P14598. actives 0.53% (n = 220,000). p47phox/p22phox peptide binding, fluorescence polarization, 2 h;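 active = inhibition above about 30%, limit read from the data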;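 also: 0% = p47phox with labelled peptide and 100% = labelled peptide alone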
Target sequence (P14598 whole entry, looked up): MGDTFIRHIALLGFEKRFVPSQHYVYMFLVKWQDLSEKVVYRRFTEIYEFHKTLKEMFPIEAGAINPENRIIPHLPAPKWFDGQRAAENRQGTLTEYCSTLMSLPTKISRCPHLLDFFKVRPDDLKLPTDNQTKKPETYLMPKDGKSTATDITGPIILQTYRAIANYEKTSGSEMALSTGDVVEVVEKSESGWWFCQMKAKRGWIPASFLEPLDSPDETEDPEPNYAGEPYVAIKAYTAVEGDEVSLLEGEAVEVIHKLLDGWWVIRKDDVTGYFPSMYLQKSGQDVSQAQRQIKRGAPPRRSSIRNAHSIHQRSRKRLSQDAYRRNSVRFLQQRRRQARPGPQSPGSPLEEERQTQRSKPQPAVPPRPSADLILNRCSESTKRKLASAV
The depositor's hits bear a star; i = inactive; ? = inconclusive; . = not tested or not shown; + = active, no number; ! = a repeat was not active. A selection: hits, their analogues and other compounds. The true share with any hit is near 2.2%.

SMILES | Efa HMGR inh | Autophagy mod | Arbovirus inh | Insulin prom up | DTT redox prof | p47phox inh
Nc1ccc(Br)c2c1C(=O)c1ccccc1C2=O | 5 | i | -17 | 0.9 | 3 | 37*
O=C(Nc1ccc(Cl)cc1)/C(=C/c1cccc(O)c1)c1nc2ccccc2s1 | 1 | + | -34 | -0.39 | 0 | -13
COc1cc(OC)cc(C(=O)N[C@H](C(=O)OCC(=O)Nc2ccc(F)c(F)c2F)C(C)C)c1 | 1 | i | 0 | 0.13 | -1 | -5
CC(C)c1ccc(NC(=S)N(C)CCc2ccccn2)cc1 | 1 | i | 6 | -0.44 | -1 | 4
O=C(Nc1nnc(C2=COCCO2)o1)c1ccc(Cl)cc1 | 1 | i | -21 | -0.05 | 1 | -12
CCN(CCNC(=O)Nc1ccc(Cl)cc1)c1ccccc1 | -3 | + | 4 | 1.5 | 0 | -5
COc1ccc(N(CC(=O)Nc2cc(C)cc(C)c2)S(=O)(=O)c2ccccc2[N+](=O)[O-])c(OC)c1 | 9.9* | i | -1 | 0.46 | 0 | -17
Cn1ccc(-c2ccccc2)n1 | 1 | i | 15 | 0.11 | 1 | -1
COCCCNCC1C(Oc2ccc(Cl)cc2)C(=O)N1c1ccccc1C (centres undefined) | -8 | i | 49* | -0.23 | 0 | -5
COc1ccc(NS(=O)(=O)c2ccc3c(c2)NC(=O)CO3)cc1 | -9 | i | 0 | 0.05 | -1 | -3
O=C1NCCCC2c3c(cc(Br)c(O)c3Br)OC12N1CCOCC1 (centres undefined) | -2 | i | 2 | 0.86 | 4 | -9
O=C(CCn1c(=O)sc2ccccc21)NCCCn1ccnc1 | -2 | i | 30* | -0.05 | 3 | -12
Oc1cc(O)c2c(c1)O[C@H](c1ccc(O)c(O)c1)[C@@H](O)C2 | . | . | . | 0.71 | . | -11
C=CCSc1nnc(-c2ccncc2)n1-c1ccc(OCC)cc1 | 3 | i | 9 | 0.01 | 1 | +
O=C(NCCc1nnc2ccc(NCc3ccc(F)cc3)nn12)c1ccccc1 | -7 | i | 3 | 0.54 | -1 | -4
CS(=O)(=O)N1CCc2cc(C(=O)N3CCCCC3)ccc21 | -1 | i | 2 | . | 1 | -9
O=C1CN(C(=O)c2cc3ccccc3oc2=O)C(c2ccc(F)cc2)c2cc(Br)ccc2N1 (centres undefined) | 2 | + | -3 | 0.76 | 1 | -17
CCCNC(=O)CN1C(=O)NC2(CCCc3cc(OC)ccc32)C1=O (centres undefined) | -2 | i | 4 | -0.26 | 1 | -3
CC(=O)Nc1ccc(NC2=C/C(=N/S(=O)(=O)c3cccs3)c3ccccc3C2=O)cc1 | -1 | + | -34 | ? | -1 | 7
Cc1ccc(OCCSCc2nnc(NC(=O)Nc3cccc(Cl)c3)s2)cc1 | -1 | i | 38* | -0.53 | 0 | -36
COC(=O)/C=C1\S/C(=N\N=C\CC(=O)OC)NC1=O | . | . | . | . | . | 0
CC1(C)Cc2c(C#N)c(N)sc(=S)c2CS1 | 0 | i | 6 | -0.03 | 0 | 52*
O=C(NCC1OCCCN1S(=O)(=O)c1cc(F)ccc1F)C(=O)NC1CCCCC1 (centres undefined) | 9.6* | i | 21 | -0.21 | 0 | -7
CC(C)(C)OC(=O)N1CCC[C@H]1C(=O)NCc1ccc(Cl)cc1Cl | -9 | i | -4 | -0.15 | -2 | 4
N#CC1=C(N)OC2=C(CN(Cc3ccccc3)C/C2=C\c2cccnc2)C1c1cccnc1 (centres undefined) | 2 | i | 5 | 0.62 | -3 | 123*
SMILES | Efa HMGR inh | Autophagy mod | Arbovirus inh | Insulin prom up | DTT redox prof | p47phox inh
COc1cccc(N2CCN(c3ncnc4c3[nH]c3ccccc34)CC2C)c1 (centres undefined) | 4 | i | -43 | ? | -1 | -17
O=C(Nc1sc2c(c1C(=O)O)CCC2)c1ccco1 | -3 | i | 10 | -1.2 | 0 | -6
COc1ccc(-c2nnc(NC(=O)CSc3ccc(Cl)cc3)s2)cc1OC | -4 | i | -20 | -0.09 | 0 | 41*
CCN(C(=O)CSc1nc2cc(C(=O)OC)ccc2c(=O)n1Cc1ccco1)c1cccc(C)c1 | -8 | i | -7 | 4.5* | 1 | -6
COc1cccc(C=Nc2ccccc2C(=O)Nc2ccccc2)c1O | -3 | i | -12 | -0.45 | 7 | -3
CCC(Sc1nc2cc3c(cc2c(=O)n1Cc1ccco1)OCO3)C(=O)Nc1cccc(OC)c1 (centres undefined) | 0 | + | -17 | 0.13 | -8 | -7
CC(=O)Nc1nnc(C2=COCCO2)o1 | 10* | i | 14 | . | 0 | -3
Cc1ccc(Nc2nc3ccccc3s2)c(C)c1 | -4 | i | 15 | -0.15 | 0 | -3
CN(C)CCNC(=O)C(=O)C1C(=O)Nc2ccccc21 (centres undefined) | -5 | i | 4 | -0.47 | 0 | 0
CCOc1ccc(C(=O)Nc2cc(C)on2)cc1 | 1 | i | -1 | 1.2 | 0 | -10
Cc1[nH]n(-c2ccccc2)c(=O)c1C=Nc1cccc2cccnc12 | -2 | + | -9 | -0.82 | 0 | -11
CCc1ccc2oc(-c3cc(N)cc(C)c3O)nc2c1 | 0 | + | -12 | -1.5 | 0 | -25
Cc1sc2ncnc(SCC(=O)N3c4ccccc4Sc4ccc(Cl)cc43)c2c1C | 4 | i | -3 | -0.86 | 1 | -2
COc1ccccc1CN1CCNC(=O)C1CC(=O)NCc1cn(C)nc1C (centres undefined) | -4 | i | 5 | . | 0 | 5
Cc1ccc(C)n1CCN1CCN(CC(=O)Nc2cc(C(F)(F)F)ccc2Cl)CC1 | -4 | + | -10 | -0.16 | 1 | -25
Cc1cccc(S(=O)(=O)Nc2nc3ccccc3nc2NCc2ccco2)c1 | -3 | i | 33* | 0.66 | -3 | -2
O=C(NC(NC(=S)Nc1ccc(Cl)cc1Cl)C(Cl)(Cl)Cl)c1cccc([N+](=O)[O-])c1 (centres undefined) | -2 | i | -34 | 0.64 | 2 | -12
Cc1cc(C(=O)NNC(=O)NC(C)C)no1 | . | . | . | . | . | -13
CCN1CCN(Cc2ccc(NC(=O)c3cc(NC(=O)C(=O)c4c[nH]c5ccccc45)cc(OC)c3)cc2C(F)(F)F)CC1 | . | . | . | 0.4 | . | 37*
Cc1cc([N+](=O)[O-])ccc1NC(=O)C[n+]1ccc(N(C)C)cc1 | -4 | i | 6 | -0.31 | -1 | -5
COc1ccc(NC(=O)C2CCCN2C(=O)Nc2ccccc2)cc1OC (centres undefined) | -6 | i | -4 | 0.55 | 4 | -6
CCN(CC)C(=O)C1CC(=O)N(c2ccc(F)c(Cl)c2)C1 (centres undefined) | 3 | i | 7 | 0.23 | 4 | .
